FXN GAA850 act: FXN promoter activators, primary screen, cell-based, luciferase luminescence, HEK293 lucGAA850; HEK293 lucGAA850 FXN promoter luciferase reporter, 24 h; percent of 10 µM SAHA response; activation, % at 6 µM; 360,000 compounds, 0.56% hits;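 active = activation above the average of all compounds screened plus 3 SD, cutoff fixed separately per campaign, cut at about 7.5% in these data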;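 also: 0% = DMSO wells and 100% = 10 µM SAHA wells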
proKLK7 act: proKLK7 zymogen activators, primary screen, biochemical, fluorescence intensity; Kallikrein-7 (Homo sapiens), P49862; purified proKLK7, EDANS-DABCYL substrate fluorescence; 100% is mature enzyme control, 0% vehicle; activation, % at 7 µM; 370,000 compounds, 0.9% hits; AID 652039, 2013;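 active = activation above the mean of all tested compounds plus 3 SD, computed per campaign excluding outliers beyond control limits, cut at about 13% in these data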
Target sequence (P49862 whole entry, looked up): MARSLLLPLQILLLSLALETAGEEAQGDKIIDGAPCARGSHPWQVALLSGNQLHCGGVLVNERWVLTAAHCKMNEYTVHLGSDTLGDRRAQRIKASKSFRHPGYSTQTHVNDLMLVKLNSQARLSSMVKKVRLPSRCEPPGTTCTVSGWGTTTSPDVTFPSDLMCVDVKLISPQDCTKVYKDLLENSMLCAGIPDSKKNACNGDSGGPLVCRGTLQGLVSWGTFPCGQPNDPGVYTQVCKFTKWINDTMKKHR
FAS-TE inh: FAS thioesterase domain inhibitors, primary screen, biochemical, fluorescence intensity, uHTS | Fatty acid synthase (Homo sapiens), P49327 | recombinant FAS-TE, OMFH fluorogenic substrate, fluorescence endpoint | inhibition, % at 15 µM | 360,000 compounds, 0.67% hits | AID 602261, 2012;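 active = compounds whose normalised, plate-corrected inhibition of enzyme fluorescence in the single-dose primary screen is 50% or more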;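 also: 0% = DMSO with enzyme and 100% = substrate without enzyme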
SMARCA2 activ: SMARCA2 (BRM) function activators, primary screen, cell-based, luminescence, high throughput; 370,000 compounds, 1% hits; activation, % at 9.1 µM; AID 652017, 2013; MG213 cells, MMTV-luciferase reporter, dexamethasone, overnight; in the data active = activation above about 7.8%;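 also: 0% = vehicle wells and 100% = reference activator wells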
FAS-TE conf: FAS thioesterase domain inhibitors, confirmation, biochemical, fluorescence intensity, single concentration; 2,300 compounds, 45% hits; inhibition, % at 15 µM; recombinant FAS-TE, OMFH fluorogenic substrate; shares compounds with FAS-TE inh;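 active = compounds inhibiting the enzyme by at least 50% at 15 µM in any one of the replicates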;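 also: 0% = enzyme with DMSO only and 100% = wells lacking enzyme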
An asterisk follows results filed as active. A selection: hits, their analogues and other compounds. The true share with any hit is near 2.9%.

Screening CCOCCCNC(=O)/C(C#N)=C/c1ccc(-c2ccc(S(=O)(=O)N3CCOCC3)cc2)o1 returned FXN GAA850 act 1.0 and FAS-TE inh 15.1.
Screening Cc1cccc(/C=N/NC(=O)c2cccc(NC(=O)c3ccccc3)c2)n1 returned FXN GAA850 act 1.2, proKLK7 act 0.0, FAS-TE inh -2.3 and SMARCA2 activ 1.1.
`COc1ccc(CCN2CCCC(CN(C)C(=O)c3ccoc3C)C2)cc1` (stereo unspecified) gave FXN GAA850 act 1.9, proKLK7 act -0.9, FAS-TE inh -5.4 and SMARCA2 activ 1.8.
`O=C(OCc1ccccc1)N1CCc2ccccc21` gave FXN GAA850 act 4.3, proKLK7 act -0.5, FAS-TE inh 19.8 and SMARCA2 activ 3.9.
Cc1ccc(-c2csc3nc(C(C)C)oc(=O)c23)c(C)c1 was read as FXN GAA850 act 1.4, proKLK7 act -0.4, FAS-TE inh 86.1*, SMARCA2 activ -4.8 and FAS-TE conf 69.1*.
For CCOC(=O)c1ccc(NC(=O)c2ccc(NS(C)(=O)=O)cc2)cc1 the results were FXN GAA850 act 0.0, proKLK7 act 0.3, FAS-TE inh -7.9 and SMARCA2 activ -2.3.
Screening C[C@@]12C(=O)Nc3cc(F)ccc3C(=O)N1[C@H]1c3ccccc3OC[C@@H]1[C@@H]2c1ccccc1 returned FXN GAA850 act -10.8, FAS-TE inh 68.8* and FAS-TE conf 47.6*.
For O=c1[nH]c(CN2CCN(S(=O)(=O)c3cccs3)CC2)nc2c(Br)cc(Br)cc12 the results were FXN GAA850 act 1.9, proKLK7 act -0.2, FAS-TE inh 55.1*, SMARCA2 activ 1.0 and FAS-TE conf 38.2*.
For COC(=O)c1c(NC(=O)CN2CCC3(O)CCCCC3C2c2ccc(F)cc2)sc(C)c1C (stereo unspecified) the results were FXN GAA850 act -0.1, proKLK7 act 0.1, FAS-TE inh 3.8 and SMARCA2 activ -3.4.
Screening Cc1ccc2c(c1)[C@H]1[C@H](CO2)[C@H](c2ccccc2)[C@]2(C)C(=O)Nc3cc(F)c(F)cc3C(=O)N12 returned FXN GAA850 act -9.5, proKLK7 act -1.0, FAS-TE inh 76.1*, SMARCA2 activ 0.4 and FAS-TE conf 21.0.
Screening Cc1ccc(Nc2cc(C)nc3c(C)cccc23)cc1 returned FXN GAA850 act 1.0, proKLK7 act 0.0, FAS-TE inh -3.7 and SMARCA2 activ -2.9.
For O=c1c(-c2ccc(O)cc2)coc2cc(OC3OC(CO)C(O)C(O)C3O)cc(O)c12 (stereo unspecified) the results were FXN GAA850 act 5.9, proKLK7 act 0.3, FAS-TE inh -11.2 and SMARCA2 activ 6.1.
O=C(Cn1cc(COc2ccc(Cl)c(Cl)c2)nn1)NS(=O)(=O)c1ccccc1OC(F)(F)F was read as FXN GAA850 act 1.5, proKLK7 act 0.7, FAS-TE inh 1.0 and SMARCA2 activ -1.4.
Screening CCN(Cc1ccccc1)c1ccc(/C=N/NC(=O)c2cccc(S(=O)(=O)N3CCOCC3)c2)cc1 returned FXN GAA850 act -0.4, proKLK7 act -0.1, FAS-TE inh 81.9*, SMARCA2 activ -5.8 and FAS-TE conf 8.2.
For Cc1ccc2c(c1)[C@H]1[C@H](CO2)[C@H](c2ccccc2)[C@]2(C)C(=O)Nc3ccc(F)cc3C(=O)N12 the results were FXN GAA850 act -9.0, proKLK7 act 0.6, FAS-TE inh 83.4*, SMARCA2 activ -0.9 and FAS-TE conf 44.4.
`CCc1ccc(C(=O)C(C)OC(=O)Cn2[nH]c(=O)c3ccccc3c2=O)cc1` (stereo unspecified) gave FXN GAA850 act 0.4, proKLK7 act 0.1, FAS-TE inh 3.1 and SMARCA2 activ -2.2.

Screening results as filed in PubChem.
